# According to PubChem BioAssay AID434970 (Sanford-Burnham Center for Chemical Genomics, 2010):
# Among all 11,000 compounds or so, about 310 (2.8%) were called active. No stated cut-off is given here; in the data, active means activity change below about -85%; inactive means the rest. For the sample, actives were picked, then their nearest neighbours and some compounds at random.
# System: intestinal alkaline phosphatase [Mus musculus]
# Assay: mouse intestinal phosphatase enzyme activation – biochemical, luminescence, single concentration, confirmation (AID 434970)
# Conditions: purified mouse IAP, CDP-Star luminescence, 30 min, at 10 µM; activation factor: measured here: IAP activation factor, stronger effect = higher value; activity change, negative = activation: stronger effect = lower value
SMILES,activation factor,"activity change, negative = activation"
S=C(NCCC(c1ccccc1)c1ccccc1)Nc1cccc(Cl)c1,3.74,-274% (active)
Cc1nn(C)cc1CNC(=O)c1cccc(Br)c1,1.12,-11.8% (inactive)
O=C(Nc1cccc(C(F)(F)F)c1)Nc1ccc(N2CCCC2)c(S(=O)(=O)Nc2ccccc2Cl)c1,1.67,-66.9% (inactive)
CC(C)(C)c1ccc(OC(=O)c2cccnc2)cc1,1.01,-0.6% (inactive)
COC(=O)[C@@]1(C)[C@H]2C(=O)N(Cc3ccccc3)C(=O)[C@H]2[C@H]2CN=C(SC)N21,1.09,-9.05% (inactive)
Fc1cccc(NC(=S)NCc2ccc(Cl)cc2)c1,1.31,-30.9% (inactive)
COc1ccc(C(=O)NC(Oc2ccccc2)C(Cl)(Cl)Cl)cc1 (stereo unspecified),1.06,-6.15% (inactive)
O=C(CCCC(=O)N(CC(=O)NC1CCCCC1)Cc1ccccc1)Nc1ccccn1,1.16,-15.6% (inactive)
CCOC(=O)c1ccc(-n2c(C)nc3c(cnn3-c3ccc(Cl)cc3)c2=O)cc1,0.964,3.55% (inactive)
Fc1cc(NC(=S)NCc2ccc(CNC(=S)Nc3ccc(Cl)c(F)c3)cc2)ccc1Cl,1.44,-44.1% (inactive)
O=C(Nc1ccc(F)cc1)Nc1ccccc1N1CCCCC1,1.58,-57.8% (inactive)
CCOP(=O)(OCC)C(NC(=O)Nc1ccc(C)c(Cl)c1)c1ccccc1 (stereo unspecified),2.59,-159% (active)
CC(C)c1ccc(NC(=S)NCc2ccc3c(c2)OCO3)cc1,1.36,-36.3% (inactive)
CC[C@]12c3[nH]c4cc(-c5ccco5)ccc4c3CCN1C(=O)[C@@H](CC(=O)NCC13CC4CC(CC(C4)C1)C3)C[C@@H]2C(=O)N1CCN(C(=O)C2CC2)CC1,0.989,1.05% (inactive)
CC(C)(C)c1n[nH]c(=S)n(N)c1=O,1.04,-4.25% (inactive)
COc1cccc(NC(=S)NCCN2CCOCC2)c1,1.08,-8.4% (inactive)
Cc1cc[n+](CCC(=O)O)c2ccccc12,0.901,9.85% (inactive)
Cc1c(C(=O)NCC2COc3ccccc3O2)oc2ccc(S(=O)(=O)N3CCOCC3)cc12 (stereo unspecified),1.07,-6.7% (inactive)
COc1cccc(NC(=O)Nc2cccn(Cc3ccccc3)c2=O)c1,1.01,-1.1% (inactive)
O=C(Cc1ccccc1Cl)Nc1cccc(S(=O)(=O)N2CCCCCC2)c1,1.61,-60.6% (inactive)
S=C(NCCC(c1ccccc1)c1ccccc1)Nc1ccc(Cl)cc1,2.1,-110% (active)
C#CCOCCOCCOCCNc1nc(N2CCN(C(=O)CCCCCCCCCCNC(=O)[C@H](CO)n3cc(CCCSC)nn3)CC2)nc(N2CCN(C(=O)CCCCCCCCCCNC(=O)[C@H](CCCCN)n3cc(C[C@@H](C)CC)nn3)CC2)n1,2.83,-183% (active)
Cc1ccc(S(=O)(=O)C2CCOC2=O)cc1 (stereo unspecified),0.793,20.7% (inactive)
C#CCOCCOCCOCCNc1nc(N2CCN(C(=O)CCCCCCCCCCNC(=O)[C@H]([C@@H](C)CC)n3cc(CCCCCN)nn3)CC2)nc(N2CCN(C(=O)CCCCCCCCCCNC(=O)[C@H](CCCCN)n3cc(CCCC(=O)O)nn3)CC2)n1,3.22,-222% (active)
CN(c1cccc(NC(=O)Nc2ccc(Cl)cc2)c1)S(C)(=O)=O,1.91,-91.2% (inactive)
COC(=O)[C@H](C)N(Cc1ccc(Cl)c(Cl)c1)S(=O)(=O)CCNC1CCCC1,0.943,5.7% (inactive)

SMILES,activation factor,"activity change, negative = activation"
Cc1noc(C)c1COC(=O)C1COc2ccccc2O1 (stereo unspecified),1.08,-8.15% (inactive)
CSc1cccc(NC(=O)NCc2cccc(CNC(=O)Nc3cccc(SC)c3)c2)c1,1.62,-61.9% (inactive)
O=C(NCCc1ccccc1)c1cc(-c2ccccc2)c(N2CCOCC2)s1,1.46,-45.9% (inactive)
Oc1c(C=C2N=c3ccccc3=N2)sc(=S)n1-c1ccc(F)cc1,0.615,38.5% (inactive)
Cc1onc(-c2ccccc2)c1C(=O)NCc1ccccn1,0.956,4.35% (inactive)
CCOc1ccccc1NC(=O)c1cccc(NC(=O)CC(c2ccccc2)c2ccccc2)c1,1.39,-39.4% (inactive)
CC[C@]12c3[nH]c4cc(CCC(=O)N(C)C)ccc4c3CCN1C(=O)[C@@H](CC(=O)NC/C=C(\C)CCC=C(C)C)C[C@@H]2C(=O)N1CCN(C(=O)C2CC2)CC1,1.09,-9.3% (inactive)
CC1=NN(/C(=N\c2nnc(C)s2)Nc2ccc(C(C)(C)C)cc2)[C@H](c2ccc(C)cc2)S1,0.976,2.45% (inactive)
O=C(Nc1cccc(Cl)c1)Nc1ccc2c(c1)OCO2,2.46,-146% (active)
S=C(Nc1ccc(Oc2ccccc2)cc1)NC1CCCC1,1.5,-49.8% (inactive)
N#Cc1c2c(c(NCCCN3CCOCC3)n3c1nc1ccccc13)CCC2,0.904,9.6% (inactive)
CCOC(=O)c1cnc(SCc2cccc(C)c2)nc1N,1.08,-7.85% (inactive)
CCC(NC(=S)NCc1ccc(F)cc1)c1ccc(C(C)C)cc1 (stereo unspecified),1.39,-38.5% (inactive)
CCOc1ccc(-c2cc(CCCC(=O)NCCc3ccccc3)no2)cc1,1.07,-6.9% (inactive)
O=C(Nc1ccc(F)c(Cl)c1)C1CC(=O)n2c(nc3ccccc32)N1 (stereo unspecified),2.42,-142% (active)
CC(C)(C)OC(=O)N[C@@H](Cc1ccccc1)c1nnc(SCC(=O)O)o1,0.956,4.4% (inactive)
COc1cc(NC(=O)NCC2CCN(Cc3ccc(C)cc3)CC2)cc(OC)c1OC,1.88,-88.3% (inactive)
O=C(CC(Nc1ccc(F)cc1)C(=O)O)c1ccccc1 (stereo unspecified),0.959,4.1% (inactive)
Cc1nn(Cc2c(Cl)cccc2Cl)c(C)c1NC(=O)c1cn(-c2ccccc2)nc1-c1ccccc1,1.74,-73.8% (active)
O=C(c1cccs1)N1CCCC(c2ccccc2)C1 (stereo unspecified),0.929,7.1% (inactive)
C#CCOCCOCCOCCNc1nc(N2CCN(C(=O)[C@H](Cc3cc4ccccc4[nH]3)n3cc([C@@H](N)C(C)CC)nn3)CC2)nc(N2CCN(C(=O)[C@H](Cc3cc4ccccc4[nH]3)n3cc([C@@H](N)Cc4ccc(O)cc4)nn3)CC2)n1 (stereo partly specified),1.43,-42.8% (inactive)
COc1ccccc1-c1cc(C(F)(F)F)nc(N2CCCC2)n1,0.939,6.15% (inactive)
C#CCOCCOCCOCCNc1nc(N2CCN(C(=O)CCCCCCCCCCNC(=O)[C@H]([C@@H](C)CC)n3cc(CCCCN=C(N)N)nn3)CC2)nc(N2CCN(C(=O)CCCCCCCCCCNC(=O)[C@H](CO)n3cc(CCCCCN)nn3)CC2)n1,6.62,-562% (active)
O=C(Nc1cccc(-c2cccc(Cl)c2)c1)C1CCN(C2CCC2)CC1,3.94,-294% (active)
O=C(Nc1ccc(Cl)c(C(F)(F)F)c1)NC1CC2CCCC(C1)N2Cc1ccccc1 (stereo unspecified),7.69,-669% (active)
CC(C)=CCC/C(C)=C/CNC(=O)C[C@H]1C[C@H](C(=O)N(C(C)C)C(C)C)[C@@]2(C)c3[nH]c4cc(-c5ccco5)ccc4c3CCN2C1=O,1.39,-39.4% (inactive)

SMILES,activation factor,"activity change, negative = activation"
O=C(OCC1OC2C(Oc3nc(=O)ccn32)C1O)c1ccccc1 (stereo unspecified),1.02,-1.5% (inactive)
COc1ccc(OC)c(NC(=O)C2C3CCC(C3=C(C)C)C2C(=O)O)c1 (stereo unspecified),0.891,10.9% (inactive)
COc1cccc(OC)c1C(=O)Nc1cccc(C(C)=O)c1,0.983,1.65% (inactive)
Cc1cc(NC(=O)Nc2ccc(Cl)c(Cl)c2)n(-c2ccccc2)n1,2.79,-179% (active)
Cc1cc(OCC(=O)Nc2cccc(S(=O)(=O)N3CCCCC3)c2)ccc1Cl,1.81,-81.3% (inactive)
CCOC(=O)C1=CN(Cc2ccc(Br)cc2)S(=O)(=O)NC1C (stereo unspecified),0.968,3.25% (inactive)
O=C(Cc1ccccc1)NC(NC(=S)Nc1cc(Cl)ccc1Cl)C(Cl)(Cl)Cl (stereo unspecified),0.912,8.8% (inactive)
CC(C)C(NC(=S)NCc1ccccc1)C(=O)O (stereo unspecified),0.93,7% (inactive)
C#CCOCCOCCOCCNc1nc(N2CCN(C(=O)CCCCCCCCCCNC(=O)Cn3cc(C[C@@H](C)O)nn3)CC2)nc(N2CCN(C(=O)CCCCCCCCCCNC(=O)[C@H](CCCCN)n3cc(C[C@@H](C)CC)nn3)CC2)n1,2.76,-176% (active)
Cc1sc2nc(SCC(=O)Nc3c(C)n(C)n(-c4ccccc4)c3=O)n(C)c(=O)c2c1C,0.771,22.9% (inactive)
Cc1onc(-c2ccccc2)c1C(=O)Nc1nc2c(s1)C(=O)CC(C)(C)C2,0.877,12.2% (inactive)
COc1ccc(S(=O)(=O)N2CCC(C(=O)Nc3cccc(Cl)c3)CC2)cc1OC,1.62,-61.7% (inactive)
O=C(NCCCCc1ccccc1)Nc1cccc(F)c1,2.29,-129% (active)
CCCN(CCC)C(=O)c1ccc2c(c1)OCO2,1.05,-5.1% (inactive)
CCC1CCCCN1CCCNC(=O)c1ccc2c(=O)n(Cc3ccc(OC)cc3)c(=O)[nH]c2c1 (stereo unspecified),0.925,7.5% (inactive)
Cc1nn(Cc2ccc(Cl)cc2)c(C)c1NC(=O)c1c(-c2ccccc2)noc1C,1.03,-2.7% (inactive)
Cc1cc(C)cc(NC(=O)NCC2CCN(Cc3cc(C)ccc3C)CC2)c1,2.32,-132% (active)
CC(C)(C)c1nc(NC(=O)Nc2ccccc2)sc1Br,2.12,-112% (active)
O=C(CN1CCOCC1)Nc1cccc(C(=O)Nc2cccc(C(F)(F)F)c2)c1,1.03,-2.95% (inactive)
Cc1ccc(CNC(=O)/C(C#N)=C\c2ccc(N(C)C)cc2)cc1,0.817,18.4% (inactive)
CC(Sc1ccc(Cl)cc1)C(=O)Nc1ccc(S(=O)(=O)N2CCOCC2)cc1 (stereo unspecified),1.07,-7.35% (inactive)
O=C(CN1N=C(C(F)(F)F)CC1(O)c1ccc([N+](=O)[O-])cc1)c1ccccc1 (stereo unspecified),1.07,-7.45% (inactive)
Cc1ccc(NC(=O)CNc2ccc(OC(C)C)cc2)cc1,0.9,10% (inactive)
FC(F)(F)c1nnc2sc(-c3cccs3)nn12,0.967,3.3% (inactive)
COc1cccc(-c2sc3cc(OC)c(OC)cc3c2-c2ccc(OCCN3CCCCC3)cc2)c1,1.01,-0.55% (inactive)
COc1ccc(NC(=O)Nc2ccc3c(c2)C(=O)N([C@H](C)CO)C[C@H](C)[C@@H](CN(C)S(=O)(=O)c2ccccc2)O3)cc1,1.98,-97.7% (inactive)
